Reference: PubChem BioAssay
The source made the active and inactive calls.

Experiments:
[1] = tested on: Human papillomavirus type 1a protein E7 (residues 44-93); test: HPV1a E7 fragment binders on microarrays, primary screen, biochemical, small-molecule microarray, residues 44-93, 635 nm fluorescence (AID 1108); details: small-molecule microarray binding, fluorescence 635 nm; higher = more signal;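 also: E7 fragment applied at 1 µg/mL in TBST for 1 h at 4 C; score combines spot fluorescence with its signal to noise ratio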
[2] = modulators of HCV replicon luciferase signal, primary screen, HCV replication inhibitor project, Huh7 cells, luciferase reporter (AID 1109); details: 48 h, higher = more signal;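 also: huh7 hepatoma cells harbouring a luciferase neomycin HCV replicon reporter; luciferase luminescence as measure of HCV replicon replication; test concentration not given here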
[3] = biological target: Left-right determination factor 2 (Homo sapiens) (UniProt O00292); test: LEFTY2 binders on small-molecule microarrays, primary screen, biochemical, small-molecule microarray, 635 nm fluorescence scan (AID 1110); details: LEFTY2 binding, higher = more signal
Chain of Left-right determination factor 2 (Homo sapiens) (O00292 whole entry, looked up): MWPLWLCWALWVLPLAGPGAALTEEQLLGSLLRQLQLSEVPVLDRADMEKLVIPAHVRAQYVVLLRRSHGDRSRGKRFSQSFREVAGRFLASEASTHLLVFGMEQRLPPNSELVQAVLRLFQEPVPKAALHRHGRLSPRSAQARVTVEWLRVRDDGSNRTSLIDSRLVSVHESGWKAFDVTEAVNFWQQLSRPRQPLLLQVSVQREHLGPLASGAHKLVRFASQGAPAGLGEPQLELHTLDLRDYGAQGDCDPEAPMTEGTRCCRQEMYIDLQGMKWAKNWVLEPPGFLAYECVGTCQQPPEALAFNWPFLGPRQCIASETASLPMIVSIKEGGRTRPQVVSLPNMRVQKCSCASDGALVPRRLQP

[4] = biological target: Calmodulin-1 (Homo sapiens) (UniProt P0DP23); test: CALM1 binders on microarrays, EGTA buffer, profiling panel, biochemical, small-molecule microarray, Cy5-labelled CALM1 (AID 1111); details: Cy5-CALM1 binding fluorescence, higher = more signal;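 also: labelled calmodulin applied in Tris saline Tween buffer holding calcium plus EGTA and DTT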
[5] = biological target: Calmodulin-1 (Homo sapiens) (UniProt P0DP23); test: calcium-bound CALM1 binders on microarrays, profiling panel, artefact control for SMM control-protein annotation, biochemical, small-molecule microarray, Cy5-labelled CALM1, plus calcium (AID 1112); details: Cy5-CALM1 binding fluorescence, higher = more signal;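 also: score merges spot fluorescence with signal to noise from triplicate slides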
[6] = small-molecule microarray binders of probe aWnt5a, primary screen, biochemical, biotinylated probe, 635/667 nm fluorescence (AID 1113); details: higher = more signal;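 also: score merges 667 nm fluorescence intensity with signal-to-noise per printed feature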
[7] = small-molecule microarray binders of probe aShh, primary screen, biochemical, biotinylated probe, 635/667 nm fluorescence (AID 1114); details: higher = more signal;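 also: probe is biotin-labelled aShh protein from a stem cell growth factor screen; measures binding of labelled protein to compounds printed on the slide; score merges feature fluorescence at 667 nm with signal-to-noise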
[8] = small-molecule microarray binders of probe aNog, primary screen, biochemical, biotinylated probe, 635/667 nm fluorescence (AID 1115); details: higher = more signal;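 also: probe is biotinylated aNog protein used at 0.15 µg/mL for 1 h at 4 C; z-score combines 667 nm fluorescence of each spot with its signal to noise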
[9] = biological target: Torsin-1A-interacting protein 1 (Homo sapiens) (UniProt Q5JTV8); test: LAP1 binders from COS7 cell lysate, primary screen, small-molecule microarray, 635/667 nm fluorescence (AID 1116); details: COS7-hLAP1 lysate binding, 635 nm fluorescence, higher = more signal
Chain of Torsin-1A-interacting protein 1 (Homo sapiens) (Q5JTV8 whole entry, looked up): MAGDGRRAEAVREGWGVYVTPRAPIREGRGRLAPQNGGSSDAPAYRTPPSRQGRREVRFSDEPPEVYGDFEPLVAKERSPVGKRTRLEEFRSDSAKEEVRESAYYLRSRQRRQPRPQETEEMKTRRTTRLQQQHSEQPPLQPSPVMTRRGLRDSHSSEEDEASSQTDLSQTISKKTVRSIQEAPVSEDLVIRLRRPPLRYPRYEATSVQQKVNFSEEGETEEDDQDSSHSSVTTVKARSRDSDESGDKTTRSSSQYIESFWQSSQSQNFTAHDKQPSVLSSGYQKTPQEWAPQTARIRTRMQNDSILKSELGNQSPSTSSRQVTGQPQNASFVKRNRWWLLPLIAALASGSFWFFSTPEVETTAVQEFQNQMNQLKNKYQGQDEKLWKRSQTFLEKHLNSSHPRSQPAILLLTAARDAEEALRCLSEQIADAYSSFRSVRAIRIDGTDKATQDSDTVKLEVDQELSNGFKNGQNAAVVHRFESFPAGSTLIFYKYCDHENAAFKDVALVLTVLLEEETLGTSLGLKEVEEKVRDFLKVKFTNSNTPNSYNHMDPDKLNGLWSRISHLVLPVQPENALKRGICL

[10] = biological target: Alpha-bungarotoxin (Bungarus multicinctus) (UniProt P60615); test: alpha-bungarotoxin binders on microarray, profiling panel, artefact control for SMM control protein annotation, biochemical, small-molecule microarray, Alexa647 label, 635/667 nm fluorescence (AID 1117); details: alpha-BTX-A647 binding fluorescence, higher = more signal
Chain of Alpha-bungarotoxin (Bungarus multicinctus) (P60615 whole entry, looked up): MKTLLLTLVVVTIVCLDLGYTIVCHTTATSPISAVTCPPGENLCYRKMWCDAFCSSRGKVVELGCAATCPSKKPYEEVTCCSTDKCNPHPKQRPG

[11] = biological target: Albumin (Bos taurus) (UniProt P02769); test: bovine serum albumin binders on microarray, profiling panel, artefact control for SMM control protein annotation, biochemical, small-molecule microarray, Alexa647 label, 635/667 nm fluorescence (AID 1118); details: BSA-A647 binding, fluorescence 635 nm, higher = more signal;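 also: score merges 667 nm emission intensity and signal-to-noise per printed compound spot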
Chain of Albumin (Bos taurus) (P02769 whole entry, looked up): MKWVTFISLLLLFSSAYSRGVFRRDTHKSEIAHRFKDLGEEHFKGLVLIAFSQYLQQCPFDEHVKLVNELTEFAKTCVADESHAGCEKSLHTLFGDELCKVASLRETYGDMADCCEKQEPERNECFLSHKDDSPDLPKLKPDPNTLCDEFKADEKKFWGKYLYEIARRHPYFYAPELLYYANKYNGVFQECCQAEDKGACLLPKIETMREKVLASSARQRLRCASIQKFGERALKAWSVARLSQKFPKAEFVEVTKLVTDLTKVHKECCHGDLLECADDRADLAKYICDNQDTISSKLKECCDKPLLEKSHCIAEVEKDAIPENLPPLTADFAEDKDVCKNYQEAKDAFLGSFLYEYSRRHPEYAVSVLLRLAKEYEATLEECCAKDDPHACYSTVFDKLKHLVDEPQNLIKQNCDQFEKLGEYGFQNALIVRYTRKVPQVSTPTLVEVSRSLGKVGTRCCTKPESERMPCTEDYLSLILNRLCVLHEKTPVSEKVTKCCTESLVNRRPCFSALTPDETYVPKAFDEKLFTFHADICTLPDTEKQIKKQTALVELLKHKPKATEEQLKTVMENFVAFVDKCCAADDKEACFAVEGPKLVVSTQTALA

[12] = small-molecule microarray binders of probe aXIP, primary screen, biochemical, NeuroSMM set, 635/667 nm fluorescence (AID 1119); details: higher = more signal, called active from +8 up or from −8 down;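 also: probe is the protein aXip251-270 applied at 1 µg/mL to compound-printed slides; binding of probe to printed compounds measured as 667 nm fluorescence plus signal to noise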
[13] = small-molecule binders of probe aNOTCH3, primary screen, biochemical, small-molecule microarray, 635/667 nm fluorescence (AID 1120); details: higher = more signal;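 also: probe is a biotin-tagged antibody raised against NOTCH3 rather than NOTCH3 protein; score merges spot fluorescence near 667 nm with spot signal to noise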
[14] = small-molecule binders of probe aNOTCH2, primary screen, biochemical, small-molecule microarray, 635/667 nm fluorescence (AID 1121); details: higher = more signal;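 also: score merges feature fluorescence read at 667 nm with its signal to noise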
[15] = biological target: Carbonic anhydrase 2 (Homo sapiens) (UniProt P00918); test: CAII small-molecule binders, profiling panel, biochemical, small-molecule microarray, Alexa647-labelled CAII (AID 1122); details: CAII-A647 binding fluorescence, higher = more signal
[16] = COS7 lysate on small-molecule microarray, probe aHis, 635 nm (AID 1123); details: COS7 cell lysate, fluorescence, higher = more signal;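 also: z-score combines 667nm fluorescence intensity with signal-to-noise per printed compound spot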
[17] = compound binding in COS7 lysate, probe aLAP1, primary screen, cell lysate, small-molecule microarray (AID 1124); details: probe aLAP1, fluorescence, higher = more signal;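 also: lysate comes from COS7 cells expressing LAP1 and is applied at 0.3 µg/mL; score merges spot fluorescence near 667 nm with signal-to-noise over triplicate slides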
[18] = tested on: Sam68 (KHDRBS1); test: Sam68 small-molecule binders, primary screen, biochemical, small-molecule microarray, 635 nm fluorescence (AID 1125); details: small-molecule microarray binding, higher = more signal;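 also: score merges 667 nm channel intensity with signal to noise over triplicate slides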
[19] = tested on: Chordin-like protein 2 (CHRDL2); test: CHRDL2 small-molecule binders, primary screen, biochemical, small-molecule microarray, 635 nm fluorescence (AID 1126); details: small-molecule microarray binding, fluorescence 635 nm; higher = more signal;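 also: printed compound slides probed with Chrdl2 protein at 4 µg/mL for 1 h at 4 C; score merges 667 nm emission intensity with signal to noise over three replicate slides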
[20] = biological target: Concanavalin-A (Canavalia ensiformis) (UniProt P02866); test: ConA small-molecule binders, primary screen, artefact control for SMM control protein annotation, biochemical, small-molecule microarray, Alexa647 label, 635 nm (AID 1127); details: ConA-A647 binding fluorescence, higher = more signal;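 also: z combines 667 nm emission intensity with signal-to-noise across three replicate slides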
Chain of Concanavalin-A (Canavalia ensiformis) (P02866 whole entry, looked up): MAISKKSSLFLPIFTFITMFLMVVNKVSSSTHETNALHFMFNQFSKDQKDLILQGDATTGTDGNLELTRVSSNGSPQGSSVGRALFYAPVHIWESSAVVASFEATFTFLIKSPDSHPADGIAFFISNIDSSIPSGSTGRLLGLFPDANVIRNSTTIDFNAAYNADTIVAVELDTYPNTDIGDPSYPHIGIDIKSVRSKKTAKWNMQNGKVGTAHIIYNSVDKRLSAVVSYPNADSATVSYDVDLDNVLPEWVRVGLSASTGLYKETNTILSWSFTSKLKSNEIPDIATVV

Structure (SMILES) | composite z-score [1] | z-score [2] | composite z-score [3] | composite z-score [4] | composite z-score [5] | composite z-score [6] | composite z-score [7] | composite z-score [8] | composite z-score [9] | composite z-score [10] | composite z-score [11] | composite Z-score [12] | composite z-score [13] | composite z-score [14] | composite z-score [15] | composite z-score [16] | composite z-score [17] | composite z-score [18] | composite z-score [19] | composite z-score [20]
COc1ccc(NN2C(C(O)c3cc(OC)c(OC)c(OC)c3)C=CC3C(=O)N(C4CCCCC4)C(=O)C32)cc1 (stereo not given) | 1.22 | -1.92 | -0.346 | 1.58 | 0.509 | 0.114 | -0.226 | 0.273 | 0.479 | 1.96 | 1.02 | 0.487 (inactive) | 0.831 | 0.531 | 0.211 | 2.42 | 0.754 | 1.3 | -1.2 | 1.1
CC(=O)Nc1ccc([C@H]2[C@H](C)CC[C@H]3C(=O)N4[C@@H](CC[C@@H](C)[C@@H]4c4ccc(NC(C)=O)cc4)C(=O)N32)cc1 | 0.946 | -0.288 | 0.72 | 0.184 | -0.346 | -0.176 | 0.168 | 0.33 | 0.424 | 0.884 | 0.626 | -0.222 (inactive) | -0.0699 | -0.195 | 0.634 | 1.24 | 0.264 | 1.31 | 0.378 | 1.12
O=C1O[C@@H](c2ccccc2)[C@@H](c2ccccc2)N2[C@@H](c3ccc(O)cc3)[C@]3(C(=O)Nc4ccccc43)[C@@H](C(=O)N3CCN(c4ncccn4)CC3)[C@H]12 | 0.746 | -1.91 | -0.389 | 0.874 | 1.09 | -0.105 | 0.182 | 0.0486 | 0.0398 | 1.16 | 0.689 | 5.4 (inactive) | -0.122 | -0.154 | 0.686 | 0.456 | 0.613 | 0.528 | -0.571 | 0.474
NC(=O)NCC#Cc1ccc2c(c1)[C@]1(C(=O)N2)[C@H](c2ccccc2OCCO)N2[C@H](c3ccccc3)[C@H](c3ccccc3)OC(=O)[C@H]2[C@@H]1C(=O)N1CCN(c2ncccn2)CC1 | 1.4 | -0.729 | 0.235 | 0.427 | 0.263 | -0.124 | 0.399 | -0.582 | 1.04 | 0.959 | 0.0405 | 0.39 (inactive) | 0.0539 | -0.0907 | 0.335 | 1.82 | 0.614 | 1.29 | 0.326 | 0.946
CCOC(=O)C[C@H]1[C@H](OC(=O)c2ccccc2-c2ccccc2)[C@@H](NC(=O)c2ccc(-c3ccccc3)cc2)c2cc(OCCCO)ccc2N1C(=O)Cc1ccc(OC)cc1 | 0.295 | -2.04 | 0.462 | -0.203 | -0.499 | -0.111 | -0.0626 | -0.31 | -0.0098 | 0.322 | 0.0867 | 0.0368 (inactive) | 0.0193 | -0.0759 | -0.0176 | 0.416 | -0.0563 | 0.406 | 0.335 | 0.398
